# Where “and” joins values, the source holds several entries; their conditions need not be identical. Identical values can stand only once. Results filed as inconclusive are left out. Entries that show only a call come without a potency. A number with no mark means an inactive call. Calls of active or inactive are those of the source. Calls follow the shape of the dose curve; as a rule, active = well fitted curve in the direction sought with a large enough effect; inconclusive = small, poorly fitted or top-dose-only effect, or another doubt; inactive = no such curve, though single readings can be large; an effect the other way counts as inactive or inconclusive.
# How the values were obtained:
# [1] = Viability qHTS for spleen associated tyrosine kinase inhibitor (SYKi) naive MV4-11 cells (AID 1963823); also: nearly all actives have a fitted effect of over 40% in size
# Outline: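 Seeding of 500 SYKi-naive MV4-11 cells per well onto pre-dispensed compounds preceded a 72 hr incubation at 37 C. Luminescent CellTiter-Glo signal, read after 10 min at room temperature, reflected viable cells.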
# [2] = Quantitative highthroughput screen to assess conditional lethalithy of NOMO1 cells grown in RPMI1640 with untreated serum (RPMI+s) (AID 1963876); also: nearly all actives have a fitted effect of over 35% in size
# Outline: (§1)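 Each medium arm—HPLM with 10% dialyzed FBS, or RPMI1640 with 5 mM glucose and 10% untreated or dialyzed FBS—was screened against an 11-point, 3-fold compound titration for 48 h at 37 °C, with CellTiter-Glo luminescence as endpoint.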
# [3] = Quantitative highthroughput screen to assess conditional lethalithy of NOMO1 cells grown in RPMI1640 with dialyzed fetal bovine serum (RPMI+ds) (AID 1963877); also: nearly all actives have a fitted effect of over 30% in size; as to Viability: series mostly up to about 46 µM
# Outline: as §1
# [4] = Quantitative highthroughput screen to assess conditional lethalithy of NOMO1 cells grown in Human Plasma-Like Medium with dialyzed fetal bovine serum (HPLM+ds) (AID 1963878); also: nearly all actives have a fitted effect of over 35% in size
# Outline: as §1
# [5] = Quantitative highthroughput screen to assess conditional lethalithy of P12 Ichikawa cells grown in Human Plasma-Like Medium with dialyzed fetal bovine serum (HPLM+ds) (AID 1963879); settings: Potency: viability; also: nearly all actives have a fitted effect of over 35% in size; as to Viability: series mostly up to about 46 µM
# Outline: as §1
# [6] = Quantitative highthroughput screen to assess conditional lethalithy of P12 Ichikawa cells grown in RPMI1640 with untreated serum (RPMI+s) (AID 1963881); settings: Potency: viability; also: nearly all actives have a fitted effect of over 35% in size; as to Viability: series mostly up to about 46 µM
# Outline: as §1
# [7] = Quantitative highthroughput screen to assess conditional lethalithy of SEM cells grown in Human Plasma-Like Medium with dialyzed fetal bovine serum (HPLM+ds) (AID 1963882); also: nearly all actives have a fitted effect of over 35% in size; as to Viability: series mostly up to about 46 µM
# Outline: as §1
# [8] = Quantitative highthroughput screen to assess conditional lethalithy of SEM cells grown in RPMI1640 with unreated serum (RPMI+s) (AID 1963883); also: nearly all actives have a fitted effect of over 35% in size
# Outline: as §1
# [9] = Cellular viability qHTS for adrenocortical cancer (ACC) cell line SW-13 (AID 1963989); settings: SW-13 ACC cells viability, CellTiter-Glo, 48 h; activity (max response): stronger effect = lower value; also: nearly all actives have a fitted effect of over 65% in size;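 as to activity (max response): cells grown in serum-free medium with ITS supplement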
# Outline: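 Luminescent ATP read-out (CellTiter-Glo, 20 min at room temperature) measured metabolically competent SW-13 cells after 48 h compound treatment. Final concentrations spanned up to 46 uM; bortezomib served as positive control.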
# [10] = Cellular viability qHTS for adrenocortical cancer (ACC) cell line NCI-H295R (AID 1963990); also: nearly all actives have a fitted effect of over 60% in size
# Outline: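 IC50 and maximal efficacy derive from four-parameter logistic modelling of titration curves, with reads scaled between DMSO-only wells (0%) and doxorubicin hydrochloride (100% inhibition). Compounds spanned up to 46 uM over 48 h.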
# [11] = Quantitative highthroughput screen to assess conditional lethalithy of P12 Ichikawa cells grown in RPMI1640 with dialyzed fetal bovine serum (RPMI+ds) (AID 1963880); settings: Potency: P12-Ichikawa viability; also: nearly all actives have a fitted effect of over 35% in size
# Outline: as §1
# [12] = Quantitative highthroughput screen to assess conditional lethalithy of SEM cells grown in RPMI1640 with dialyzed fetal bovine serum (RPMI+ds) (AID 1963884); also: nearly all actives have a fitted effect of over 35% in size; as to Viability: series mostly up to about 46 µM
# Outline: as §1
# Potency is read from the fitted curve at half-maximal effect.
SMILES,Potency [1],Potency [2],Potency [3],Potency [4],Potency [5],Potency [6],Potency [7],Potency [8],Potency [9],Potency [10],Potency [11],Potency [12],activity (max response) [9]
COC(=O)C1=C(C)NC(C)=C(C(=O)OCCN2CCN(C(c3ccccc3)c3ccccc3)CC2)C1c1cccc([N+](=O)[O-])c1 (stereo not drawn),11.9 µM (active),inactive,inactive,inactive,inactive,inactive,inactive,inactive,4.47 µM (active),3.98 µM (active),–,–,–
CCOC(=O)C=C[C@H](C[C@@H]1CCNC1=O)NC(=O)[C@@H](CC(=O)[C@@H](NC(=O)c1cc(C)on1)C(C)C)Cc1ccc(F)cc1,inactive,inactive,inactive,inactive,inactive,inactive,inactive,inactive,–,inactive,inactive,inactive,-3.62%
O=c1cc(O)c(Cl)c[nH]1,inactive,7.43 µM (active),8.33 µM (active),5.26 µM (active),7.43 µM (active),8.33 µM (active),–,–,–,inactive,14.8 µM (active),–,20.2%
Cc1nccn1CC1CCc2c(c3ccccc3n2C)C1=O (stereo not drawn),inactive,inactive,inactive,inactive,inactive,inactive,–,inactive,–,inactive,inactive,inactive,-14.2%
N=c1ccn2c(n1)O[C@H]1[C@@H](O)[C@@H](CO)O[C@H]12,2.95 µM (active),2.96 µM (active),1.48 µM (active),1.48 µM (active),0.132 µM (active),0.118 µM (active),0.132 µM (active),0.132 µM (active),–,inactive,0.132 µM (active),0.0935 µM (active),–
CC(=O)[C@H]1CC[C@H]2[C@@H]3CC=C4C[C@@H](O)CC[C@]4(C)[C@H]3CC[C@]12C,5.96 µM (active),inactive,inactive,inactive,inactive,inactive,inactive,inactive,–,inactive,inactive,inactive,–
COc1ccnc(CS(=O)c2nc3ccc(OC(F)F)cc3[nH]2)c1OC (stereo not drawn),inactive,inactive,inactive,inactive,inactive,inactive,inactive,inactive,–,inactive,inactive,inactive,-15.5% and -5.64%
CC(C)OC(=O)C(C)(C)Oc1ccc(C(=O)c2ccc(Cl)cc2)cc1,inactive,inactive,inactive,inactive,inactive,inactive,–,10.5 µM (active),–,inactive,inactive,–,–
OCc1ccc(-c2nn(Cc3ccccc3)c3ccccc23)o1,5.25 µM (active),13.2 µM (active),16.6 µM (active),16.6 µM (active),inactive,–,–,–,–,–,–,–,-19%
NC(=O)c1cccc(-c2cccc(OC(=O)NC3CCCCC3)c2)c1,inactive,inactive,inactive,inactive,0.332 µM (active),–,inactive,–,–,inactive,–,–,-29.9%
O=C1CCCC(=O)C1C(=O)c1ccc(C(F)(F)F)cc1[N+](=O)[O-],inactive,inactive,inactive,inactive,inactive,inactive,–,inactive,–,inactive,inactive,inactive,6.97%
CN1CCN2c3ncccc3Cc3ccccc3C2C1 (stereo not drawn),inactive,inactive,inactive,inactive,inactive,inactive,inactive,inactive,–,inactive,inactive,inactive,–
CCN(CC)Cc1ccc2cc(COC(=O)Nc3ccc(C(=O)NO)cc3)ccc2c1,291 nM (active) and 468 nM (active),3.72 µM (active),3.72 µM (active),2.96 µM (active),2.35 µM (active),2.35 µM (active),1.66 µM (active),2.09 µM (active),2.82 µM (active),1.78 µM (active),2.35 µM (active),1.87 µM (active),–
C[C@](Cc1c[nH]c2ccccc12)(NC(=O)OC1C2CC3CC(C2)CC1C3)C(=O)NC[C@H](NC(=O)CCC(=O)O)c1ccccc1 (stereo partly drawn),inactive,inactive,inactive,inactive,inactive,inactive,inactive,–,–,inactive,inactive,–,0.678%
CC(=O)N(C)C1(c2ccccc2)CCN(CCC[C@]2(c3ccc(Cl)c(Cl)c3)CCCN(C(=O)c3ccccc3)C2)CC1,4.11 µM (active),1.87 µM (active),1.87 µM (active),0.526 µM (active),2.96 µM (active),7.43 µM (active),0.662 µM (active),0.743 µM (active),–,–,2.96 µM (active),1.05 µM (active),–
